Assay results taken from the supplement of paper PMC11732987, “Enantioselective OTUD7B fragment discovery through chemoproteomics screening and high-throughput optimisation” (Communications Chemistry, 2025).

Tests used:
Assay in all cases: log2 ratio of Biotin-Ahx-Ub-VS probe labelling (fragment/DMSO); higher = less target engagement (more negative = stronger competition), active = hit call of the paper (q ≤ 0.05, log2 ratio ≤ -1)
Settings in all cases: compound concentration: 200 uM; treatment time: 3 h
[1] = molecular target: T1, USP19 (UniProt O94966)
T1 sequence (whole entry): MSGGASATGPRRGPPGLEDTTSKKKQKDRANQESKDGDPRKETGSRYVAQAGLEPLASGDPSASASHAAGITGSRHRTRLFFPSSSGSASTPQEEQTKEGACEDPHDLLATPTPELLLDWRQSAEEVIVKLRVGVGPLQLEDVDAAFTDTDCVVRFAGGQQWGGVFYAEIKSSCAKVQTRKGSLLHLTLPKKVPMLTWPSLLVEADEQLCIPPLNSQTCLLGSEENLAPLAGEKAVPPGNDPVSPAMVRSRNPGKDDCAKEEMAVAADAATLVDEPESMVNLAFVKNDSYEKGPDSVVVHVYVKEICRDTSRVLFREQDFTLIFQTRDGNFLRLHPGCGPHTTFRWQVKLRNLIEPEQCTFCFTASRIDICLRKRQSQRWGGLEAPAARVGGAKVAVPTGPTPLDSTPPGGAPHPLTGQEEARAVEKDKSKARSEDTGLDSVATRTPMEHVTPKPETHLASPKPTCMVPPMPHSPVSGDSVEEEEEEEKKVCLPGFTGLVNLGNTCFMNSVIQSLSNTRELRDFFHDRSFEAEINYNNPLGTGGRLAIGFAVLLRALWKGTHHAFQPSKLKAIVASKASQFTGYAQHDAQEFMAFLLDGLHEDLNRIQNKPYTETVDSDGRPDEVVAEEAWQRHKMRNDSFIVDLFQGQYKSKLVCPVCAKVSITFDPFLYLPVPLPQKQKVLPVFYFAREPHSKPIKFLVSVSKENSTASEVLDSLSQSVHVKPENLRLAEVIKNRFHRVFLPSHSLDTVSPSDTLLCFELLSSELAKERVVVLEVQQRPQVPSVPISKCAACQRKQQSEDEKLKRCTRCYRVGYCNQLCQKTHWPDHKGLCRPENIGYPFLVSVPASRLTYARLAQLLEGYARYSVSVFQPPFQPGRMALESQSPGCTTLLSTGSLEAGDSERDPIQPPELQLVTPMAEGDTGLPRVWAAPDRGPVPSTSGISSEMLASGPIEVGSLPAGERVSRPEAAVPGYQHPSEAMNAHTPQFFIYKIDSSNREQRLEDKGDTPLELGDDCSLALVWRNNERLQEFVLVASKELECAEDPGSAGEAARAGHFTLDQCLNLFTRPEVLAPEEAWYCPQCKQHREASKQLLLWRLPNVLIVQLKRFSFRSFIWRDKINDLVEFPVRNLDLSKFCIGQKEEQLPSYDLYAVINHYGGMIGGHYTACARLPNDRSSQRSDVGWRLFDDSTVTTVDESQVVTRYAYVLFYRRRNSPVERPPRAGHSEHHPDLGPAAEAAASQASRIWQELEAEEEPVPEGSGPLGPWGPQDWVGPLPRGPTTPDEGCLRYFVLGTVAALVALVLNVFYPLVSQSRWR
Summary of the method: (§1)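 HEK293T lysate (495 µg per sample, in Tris/CHAPS/IGEPAL buffer with protease inhibitors) was treated in triplicate with fragment at 200 µM or with DMSO for 3 h. It was then treated with Biotin-Ahx-Ub-VS (0.5 µM final) for 1 h. Labelled DUBs were NeutrAvidin-enriched, digested with LysC and trypsin, and run by diaPASEF LC-MS/MS. Spectronaut label-free quantities were global-median-normalised. Values are average log2 ratios fragment/DMSO by unpaired t-test, using proteins with ≥2 unique peptides.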

[2] = molecular target: T2, USP22 (UniProt Q9UPT9)
T2 sequence (whole entry): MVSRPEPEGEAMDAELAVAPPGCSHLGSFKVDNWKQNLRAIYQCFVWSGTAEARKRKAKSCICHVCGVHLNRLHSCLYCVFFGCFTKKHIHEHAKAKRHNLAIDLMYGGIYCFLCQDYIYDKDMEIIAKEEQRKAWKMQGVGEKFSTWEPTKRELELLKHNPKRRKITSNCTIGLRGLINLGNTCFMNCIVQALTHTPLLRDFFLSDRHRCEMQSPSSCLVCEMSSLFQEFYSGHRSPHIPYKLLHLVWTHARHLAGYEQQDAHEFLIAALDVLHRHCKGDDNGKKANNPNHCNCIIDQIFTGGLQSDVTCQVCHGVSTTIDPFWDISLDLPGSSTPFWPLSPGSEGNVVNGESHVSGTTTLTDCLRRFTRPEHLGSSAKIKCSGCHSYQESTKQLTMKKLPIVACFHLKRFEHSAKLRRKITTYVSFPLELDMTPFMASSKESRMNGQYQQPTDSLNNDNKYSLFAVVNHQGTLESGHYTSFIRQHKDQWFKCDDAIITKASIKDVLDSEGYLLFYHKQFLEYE
Summary of the method: as §1

[3] = molecular target: USP24 (UniProt Q9UPU5)
Summary of the method: as §1

[4] = molecular target: T3, USP25 (UniProt Q9UHP3)
T3 sequence (whole entry): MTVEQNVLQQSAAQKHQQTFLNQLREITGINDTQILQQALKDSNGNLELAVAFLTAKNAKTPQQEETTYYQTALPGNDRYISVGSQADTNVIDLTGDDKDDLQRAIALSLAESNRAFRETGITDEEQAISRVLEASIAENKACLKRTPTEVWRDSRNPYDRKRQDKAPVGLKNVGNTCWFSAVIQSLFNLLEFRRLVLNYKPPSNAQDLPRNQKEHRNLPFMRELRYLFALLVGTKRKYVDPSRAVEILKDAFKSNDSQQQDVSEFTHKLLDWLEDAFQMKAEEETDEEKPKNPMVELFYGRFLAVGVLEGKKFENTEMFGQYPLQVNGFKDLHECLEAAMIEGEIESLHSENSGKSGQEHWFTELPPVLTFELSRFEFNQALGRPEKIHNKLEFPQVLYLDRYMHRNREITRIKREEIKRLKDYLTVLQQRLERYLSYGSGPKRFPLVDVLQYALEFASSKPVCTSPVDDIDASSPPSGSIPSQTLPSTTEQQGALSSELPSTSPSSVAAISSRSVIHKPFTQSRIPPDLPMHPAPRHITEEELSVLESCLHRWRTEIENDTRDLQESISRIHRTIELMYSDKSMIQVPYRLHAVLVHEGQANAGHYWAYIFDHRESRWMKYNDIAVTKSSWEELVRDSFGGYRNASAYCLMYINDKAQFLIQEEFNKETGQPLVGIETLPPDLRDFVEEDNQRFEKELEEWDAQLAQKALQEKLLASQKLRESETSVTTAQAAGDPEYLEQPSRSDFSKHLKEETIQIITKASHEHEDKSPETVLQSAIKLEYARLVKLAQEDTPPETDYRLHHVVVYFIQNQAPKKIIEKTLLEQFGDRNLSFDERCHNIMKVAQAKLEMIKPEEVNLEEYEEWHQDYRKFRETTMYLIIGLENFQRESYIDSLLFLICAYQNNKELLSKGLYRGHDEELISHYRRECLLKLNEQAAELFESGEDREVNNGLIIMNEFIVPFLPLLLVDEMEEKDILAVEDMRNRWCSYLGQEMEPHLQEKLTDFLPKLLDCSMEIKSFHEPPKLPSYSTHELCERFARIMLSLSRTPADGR
Summary of the method: as §1

[5] = molecular target: T4, USP28 (UniProt Q96RU2)
T4 sequence (whole entry): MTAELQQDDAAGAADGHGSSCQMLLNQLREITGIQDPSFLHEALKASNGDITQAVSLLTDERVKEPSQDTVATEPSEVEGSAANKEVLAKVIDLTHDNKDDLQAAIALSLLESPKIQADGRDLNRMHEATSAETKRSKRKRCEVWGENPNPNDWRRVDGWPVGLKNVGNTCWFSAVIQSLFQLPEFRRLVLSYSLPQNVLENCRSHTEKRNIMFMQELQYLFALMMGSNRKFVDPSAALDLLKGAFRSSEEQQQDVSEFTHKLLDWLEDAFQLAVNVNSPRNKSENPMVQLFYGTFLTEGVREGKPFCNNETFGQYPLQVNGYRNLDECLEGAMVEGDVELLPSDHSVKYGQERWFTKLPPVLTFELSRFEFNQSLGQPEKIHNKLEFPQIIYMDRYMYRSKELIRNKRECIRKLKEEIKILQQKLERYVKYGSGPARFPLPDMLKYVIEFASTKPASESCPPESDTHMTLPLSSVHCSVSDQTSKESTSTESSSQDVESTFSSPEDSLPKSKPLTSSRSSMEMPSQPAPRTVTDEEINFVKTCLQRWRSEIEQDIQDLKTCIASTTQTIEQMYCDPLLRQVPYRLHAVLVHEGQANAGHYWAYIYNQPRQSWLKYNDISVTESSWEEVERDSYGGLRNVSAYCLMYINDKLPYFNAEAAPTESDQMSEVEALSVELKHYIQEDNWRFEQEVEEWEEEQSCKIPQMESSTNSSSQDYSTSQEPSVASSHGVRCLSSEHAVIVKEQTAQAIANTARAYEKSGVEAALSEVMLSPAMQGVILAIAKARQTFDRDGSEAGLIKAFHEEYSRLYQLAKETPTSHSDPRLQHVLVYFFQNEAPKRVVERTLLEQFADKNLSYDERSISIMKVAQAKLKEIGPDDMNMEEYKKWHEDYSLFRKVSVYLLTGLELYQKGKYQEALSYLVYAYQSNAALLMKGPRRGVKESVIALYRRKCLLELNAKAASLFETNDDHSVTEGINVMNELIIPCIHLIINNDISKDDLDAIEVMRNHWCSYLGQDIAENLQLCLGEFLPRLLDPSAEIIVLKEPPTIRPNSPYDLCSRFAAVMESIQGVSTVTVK
Summary of the method: as §1

Measured: log2 ratio of Biotin-Ahx-Ub-VS probe labelling

Sequence of USP24 (Q9UPU5 whole entry): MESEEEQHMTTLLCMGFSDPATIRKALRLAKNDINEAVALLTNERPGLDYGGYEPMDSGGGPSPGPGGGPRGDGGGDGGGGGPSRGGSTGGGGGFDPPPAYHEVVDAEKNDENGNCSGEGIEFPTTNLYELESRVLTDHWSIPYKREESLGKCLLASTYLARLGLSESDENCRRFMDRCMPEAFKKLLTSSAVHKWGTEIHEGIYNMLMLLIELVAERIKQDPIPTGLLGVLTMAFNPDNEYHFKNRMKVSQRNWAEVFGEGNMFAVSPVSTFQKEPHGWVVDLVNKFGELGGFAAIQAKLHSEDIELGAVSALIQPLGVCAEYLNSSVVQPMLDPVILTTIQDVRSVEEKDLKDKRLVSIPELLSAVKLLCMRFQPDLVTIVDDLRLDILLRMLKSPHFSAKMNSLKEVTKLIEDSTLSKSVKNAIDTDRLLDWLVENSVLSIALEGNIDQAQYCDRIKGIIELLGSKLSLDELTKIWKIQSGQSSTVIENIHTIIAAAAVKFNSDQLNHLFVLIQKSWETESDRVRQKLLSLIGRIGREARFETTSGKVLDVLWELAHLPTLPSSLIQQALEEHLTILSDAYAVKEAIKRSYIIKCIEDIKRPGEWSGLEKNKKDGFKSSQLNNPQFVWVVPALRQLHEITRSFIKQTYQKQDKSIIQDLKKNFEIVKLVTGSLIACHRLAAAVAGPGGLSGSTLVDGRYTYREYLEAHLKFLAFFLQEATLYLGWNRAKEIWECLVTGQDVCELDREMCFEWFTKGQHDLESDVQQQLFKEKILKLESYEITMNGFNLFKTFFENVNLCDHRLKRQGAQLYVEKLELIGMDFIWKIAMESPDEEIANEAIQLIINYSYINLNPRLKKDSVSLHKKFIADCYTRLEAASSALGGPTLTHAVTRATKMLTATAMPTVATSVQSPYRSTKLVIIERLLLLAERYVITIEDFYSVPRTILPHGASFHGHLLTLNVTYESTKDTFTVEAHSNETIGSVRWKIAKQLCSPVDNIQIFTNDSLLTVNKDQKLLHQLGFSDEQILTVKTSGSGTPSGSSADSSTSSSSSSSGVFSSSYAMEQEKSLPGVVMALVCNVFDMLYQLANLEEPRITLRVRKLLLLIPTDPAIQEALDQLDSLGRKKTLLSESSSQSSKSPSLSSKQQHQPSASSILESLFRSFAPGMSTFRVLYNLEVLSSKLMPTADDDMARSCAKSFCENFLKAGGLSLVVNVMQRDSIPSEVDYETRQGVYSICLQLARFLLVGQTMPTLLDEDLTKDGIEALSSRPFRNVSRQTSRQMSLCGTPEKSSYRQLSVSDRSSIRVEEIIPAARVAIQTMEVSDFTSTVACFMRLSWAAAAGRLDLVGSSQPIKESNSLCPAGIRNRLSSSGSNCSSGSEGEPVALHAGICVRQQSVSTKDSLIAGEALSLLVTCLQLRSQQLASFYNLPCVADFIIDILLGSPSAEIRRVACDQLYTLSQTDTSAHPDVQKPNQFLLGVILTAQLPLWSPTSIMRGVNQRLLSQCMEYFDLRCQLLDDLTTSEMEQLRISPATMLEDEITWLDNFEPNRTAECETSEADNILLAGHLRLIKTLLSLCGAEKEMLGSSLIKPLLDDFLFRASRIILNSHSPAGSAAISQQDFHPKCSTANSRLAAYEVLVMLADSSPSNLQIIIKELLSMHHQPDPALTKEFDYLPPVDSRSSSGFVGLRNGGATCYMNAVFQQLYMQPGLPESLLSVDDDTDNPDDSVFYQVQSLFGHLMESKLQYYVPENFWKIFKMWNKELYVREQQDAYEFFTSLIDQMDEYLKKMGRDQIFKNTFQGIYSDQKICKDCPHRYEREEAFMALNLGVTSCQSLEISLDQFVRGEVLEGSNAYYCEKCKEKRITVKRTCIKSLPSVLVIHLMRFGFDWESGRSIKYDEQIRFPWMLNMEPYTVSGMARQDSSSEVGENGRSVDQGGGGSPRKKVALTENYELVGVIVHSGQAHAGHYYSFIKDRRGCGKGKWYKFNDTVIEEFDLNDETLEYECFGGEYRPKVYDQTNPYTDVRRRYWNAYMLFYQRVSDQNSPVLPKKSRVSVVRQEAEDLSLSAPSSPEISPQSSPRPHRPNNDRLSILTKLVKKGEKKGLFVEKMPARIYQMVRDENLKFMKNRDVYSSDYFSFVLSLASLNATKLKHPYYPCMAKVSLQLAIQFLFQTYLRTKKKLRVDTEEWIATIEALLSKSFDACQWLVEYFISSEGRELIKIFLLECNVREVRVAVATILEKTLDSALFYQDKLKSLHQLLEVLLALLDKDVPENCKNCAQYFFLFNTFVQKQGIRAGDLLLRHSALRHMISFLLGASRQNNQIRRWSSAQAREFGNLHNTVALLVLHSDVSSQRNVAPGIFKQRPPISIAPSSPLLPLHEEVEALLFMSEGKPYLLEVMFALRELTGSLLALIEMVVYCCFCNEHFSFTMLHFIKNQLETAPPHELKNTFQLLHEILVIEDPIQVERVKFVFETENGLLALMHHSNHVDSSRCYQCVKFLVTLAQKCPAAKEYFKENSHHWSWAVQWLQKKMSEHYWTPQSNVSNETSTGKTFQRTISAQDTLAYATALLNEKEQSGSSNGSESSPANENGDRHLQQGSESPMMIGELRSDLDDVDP

O=C(CCl)NCc1ccc(N2CCOCC2)c(F)c1
inactive: [1] 0.108 | [2] -0.359 | [3] 0.223 | [4] -0.255 | [5] -0.606
